# Test results from PubChem BioAssay.
# Calls of active or inactive are those of the source. Unless noted, the rule behind the calls is not given here.
# Columns and labels:
# [1] = test system: XIP peptide (Xip251-270) binding; assay: XIP fragment 251-270 binding compounds – biochemical, small-molecule microarray, fluorescence 635/667 nm, 0.1 µg/mL protein, primary screen (AID 1182); settings: fluorescent protein binding, 635 nm, higher = more signal, called active from +8 up or from −8 down
# [2] = test system: XIP peptide (Xip251-270); assay: compounds binding XIP fragment 251-270 – biochemical, small-molecule microarray, fluorescence 635/667 nm, 0.5 µg/mL protein, primary screen (AID 1183); settings: fluorescence 635 nm, higher = more signal
# [3] = blood-stage malaria parasite viability loss – strain 3D7, DAPI fluorescence, 100 nL, primary screen (AID 1184);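 note: parasites grown inside human red blood cells in medium with human serum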; settings: P. falciparum 3D7 growth, 3 d, higher = more signal
# [4] = target: Homeobox protein Hox-A13 (Mus musculus) (UniProt Q62424); assay: disruptors of Hoxa13 oligonucleotide interaction – biochemical, fluorescence polarization, labeled oligonucleotide, primary screen (AID 1185); settings: Hoxa13:DNA binding, 15 min, higher = more signal, called active from +8 up or from −8 down
# [5] = blockers of DNA damage checkpoint Chk1 activation – imaging, HeLa, hydroxyurea, phospho-Chk1 antibody, percent positive cells, primary screen (AID 1186); settings: hydroxyurea-induced phospho-Chk1 immunofluorescence imaging, higher = more signal
# [6] = blockers of DNA damage checkpoint Chk1 activation – imaging, HeLa, hydroxyurea, phospho-Chk1 nuclear intensity, primary screen (AID 1187); settings: hydroxyurea-induced phospho-Chk1 immunofluorescence imaging, higher = more signal
# Sequence of Homeobox protein Hox-A13 (Mus musculus) (Q62424 whole entry, looked up): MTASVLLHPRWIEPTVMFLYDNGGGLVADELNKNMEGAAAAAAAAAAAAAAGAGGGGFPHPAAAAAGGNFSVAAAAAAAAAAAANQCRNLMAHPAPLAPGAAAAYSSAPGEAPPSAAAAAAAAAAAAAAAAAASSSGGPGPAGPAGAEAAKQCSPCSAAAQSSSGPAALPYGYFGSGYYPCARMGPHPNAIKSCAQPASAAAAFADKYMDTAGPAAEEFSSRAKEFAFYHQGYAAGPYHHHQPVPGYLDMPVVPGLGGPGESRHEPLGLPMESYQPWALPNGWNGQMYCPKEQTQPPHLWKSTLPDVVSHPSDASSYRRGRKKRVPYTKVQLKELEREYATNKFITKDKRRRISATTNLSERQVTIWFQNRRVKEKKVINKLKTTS
Structure (SMILES),composite z-score [1],composite z-score [2],z-score [3],z-score [4],z-score [5],z-score [6]
O=C1N(CCS(=O)(=O)c2ccccc2)c2ccccc2[C@H]2OC(c3ccc(OCCCO)cc3)=N[C@@]12Cc1ccccc1,3.13 (inactive),0.832,-1.92,-0.41 (inactive),-0.37 (inactive),0.158 (inactive)
CC(C)C(CO)N1C(=O)[C@@H]2C3C(=O)OCCC/C=C\[C@H]3OC23C=CCN(Cn2nnc4ccccc42)C(=O)[C@@H]13 (stereo partly drawn),-0.261 (inactive),0.348,0.596,-3.97 (inactive),-0.833 (inactive),-0.709 (inactive)
O=C1OCCC/C=C\[C@H]2OC34C=CCN(c5ccc6ccccc6c5)C(=O)[C@H]3N(CCO)C(=O)[C@@H]4C12 (stereo partly drawn),0.314 (inactive),-1.38,-1.05,-5.35 (inactive),-0.234 (inactive),-0.0994 (inactive)
CCCCC[C@H]1OC[C@@]23C=C(Br)[C@@H](CC12)[C@@]1(CO1)C3=O (stereo partly drawn),-0.311 (inactive),-0.332,1.66,-2.47 (inactive),-0.556 (inactive),-0.245 (inactive)
OCCCC1=CC(c2ccc(CN3CCCC3)cc2)N(Cc2cc3c(cc2Br)OCO3)CC1 (stereo not drawn),-0.265 (inactive),-0.3,-3.05,-2.68 (inactive),0.905 (inactive),0.629 (inactive)
CC1CC/C=C\[C@H]2OC34C=CCN(C(C)(C)C)C(=O)[C@H]3N(CCCCCO)C(=O)[C@@H]4C2C(=O)O1 (stereo partly drawn),0.28 (inactive),-0.48,-0.375,-4.58 (inactive),0.139 (inactive),0.408 (inactive)
C=CCC(OC(C)=O)[C@@H]1[C@@H](N(Cc2ccc(-c3ccccc3)cc2)C(=O)c2ccc(-c3ccccc3)cc2)c2cc(OCCCO)ccc2N1C(=O)c1ccc2ccccc2c1 (stereo partly drawn),-0.29 (inactive),-0.482,0.248,-0.68 (inactive),0.215 (inactive),-0.144 (inactive)
COc1cc2c(cc1O)C(c1cccs1)N(Cc1cc3c(cc1Br)OCO3)CC2 (stereo not drawn),-0.177 (inactive),0.867,-1.57,-1.01 (inactive),-0.117 (inactive),0.128 (inactive)
CCCC=C(CCC)[C@@H](NS(=O)(=O)CC12CCC(CC1=O)C2(C)C)c1ccc(C(=O)OC)cc1 (stereo partly drawn),-0.341 (inactive),0.316,-0.384,-2.11 (inactive),-0.225 (inactive),-0.276 (inactive)
CCOC(=O)C[C@H]1[C@H](OC(=O)Cc2ccc3c(c2)OCO3)[C@@H](NC(=O)c2ccc3ccccc3n2)c2cc(OCCCO)ccc2N1C(=O)c1ccc2ccccc2n1,-0.113 (inactive),0.66,-2.58,-2.98 (inactive),-0.663 (inactive),-0.162 (inactive)
COCCOC(=O)N1C(=O)[C@@]2(c3cc(C#CC4=CCCCC4)ccc31)[C@H](c1ccccc1OCCO)N1[C@H](c3ccccc3)[C@H](c3ccccc3)OC(=O)[C@H]1[C@@H]2C(=O)NC[C@H](O)c1ccccc1,1.57 (inactive),0.742,-1.93,0.449 (inactive),0.0064 (inactive),-0.175 (inactive)
CCCNC(=O)[C@@]1(Sc2ccc(C)cc2)CC(=O)N(C2Cc3ccccc3C2)[C@@H]1c1ccc(CO)cc1I,0.0241 (inactive),0.733,0.441,-2.68 (inactive),0.34 (inactive),0.78 (inactive)
CCCNC(=O)[C@@H]1c2ccccc2C(=O)N(Cc2ccc(OC(F)(F)F)cc2)[C@H]1c1ccc(CO)cc1,0.688 (inactive),0.835,-0.997,-3 (inactive),-0.615 (inactive),-0.366 (inactive)
CCCCN1CC=CC23O[C@@H]4/C=C\CCCOC(=O)C4[C@H]2C(=O)N(CCO)[C@@H]3C1=O (stereo partly drawn),0.51 (inactive),0.157,-1.09,-5.46 (inactive),-0.302 (inactive),0.214 (inactive)
CCCC[C@@H]1C[C@H]1[C@@H](NC(=O)c1cccs1)c1ccccc1C(F)(F)F,0.269 (inactive),0.305,-1.27,0.322 (inactive),-0.0139 (inactive),0.364 (inactive)
O=C1OCCC=C[C@H]2OC34C=CCN(c5ccc6ccccc6c5)C(=O)[C@H]3N(CCCO)C(=O)[C@@H]4C12 (stereo partly drawn),-0.725 (inactive),-0.617,-1.83,-2.31 (inactive),-0.292 (inactive),-0.64 (inactive)
[N-]=[N+]=Nc1ccccc1[C@@H]1OC(c2ccc(OCCCO)cc2)=N[C@]1(Cc1ccccc1)C(=O)O,0.315 (inactive),0.721,-1.85,-4.29 (inactive),-0.178 (inactive),0.168 (inactive)
CCCCC=C[C@@H](NC(=O)OCc1ccccc1Cl)c1ccccc1,-0.549 (inactive),0.573,-1.37,2.14 (inactive),0.663 (inactive),-0.117 (inactive)
